Measured values: PubChem BioAssay AID1085 (Emory University Molecular Libraries Screening Center, 2008)
Hit rate of the full screen: of about 220,000 compounds, about 930 (0.42%) were called active. The sample as a whole holds a higher share of actives than the screen did. A number with no mark means an inactive call. No stated cut-off is given here; in the data, active means inhibition above about 50%; inactive means the rest.

These molecules were tested against Glycoprotein 42 (Epstein-Barr virus (strain AG876)) (UniProt Q1HVG2) (assay: EBV glycoprotein 42 binding blockers – biochemical, uHTS, fluorescence polarization, primary screen (AID 1085)). Conditions: Fluorescence polarization binding assay, mP read-out; stronger effect = higher value; tested at 21.74 µM.
Chain of Glycoprotein 42 (Epstein-Barr virus (strain AG876)) (Q1HVG2 whole entry, looked up): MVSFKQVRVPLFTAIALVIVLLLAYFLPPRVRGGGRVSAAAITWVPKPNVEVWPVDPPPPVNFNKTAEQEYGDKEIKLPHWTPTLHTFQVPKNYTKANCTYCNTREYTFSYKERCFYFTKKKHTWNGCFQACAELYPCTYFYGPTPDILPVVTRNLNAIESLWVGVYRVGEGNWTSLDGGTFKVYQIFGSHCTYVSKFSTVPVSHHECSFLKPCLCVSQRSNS
With `CCOC(=O)N1CCN(Cc2nc(Cc3cccc(C(F)(F)F)c3)no2)CC1` the inhibition was 5.02%. Molecule `COc1ccc(-c2nn(C)c(=O)c3ccccc23)cc1CNC(=O)C1CCCCC1` has an inhibition of -11.8%. Molecule `CCO[C@@H]1OC(C(=O)N2CCOCC2)=C[C@H](C)[C@H]1CCCO` has an inhibition of -7.59%. Molecule `COc1ccc(-n2cnnc2SCC(=O)Nc2cccc([N+](=O)[O-])c2)cc1` has an inhibition of 6.38%. Work on `CC(=O)NNC1=Nc2ccccc2N(C)C(C)C1` (configuration not stated) yielded an inhibition of -1.65%. Molecule `O=C(NCc1ccc2c(c1)OCO2)c1ccc2c(c1)C(=O)N(CC1CCCO1)C2=O` (configuration not stated) has an inhibition of -19.8%. In the case of `O=C(/C=C/c1cn(-c2ccccc2)nc1-c1ccc2c(c1)OCCO2)NCCCN1CCOCC1`, the inhibition is reported as -12.9%. With `CCOC(=O)c1cc2n(c1N)-c1ccccc1C2=O` the inhibition was 157% (active). Molecule `CCCCCC(=O)Nc1ccc(C(=O)N/N=C/c2ccc([N+](=O)[O-])cc2)cc1` has an inhibition of -19.6%. Work on `O=C(C1=C(O)C(=O)N(CCOCCO)C1c1ccccn1)c1cccs1` (configuration not stated) yielded an inhibition of -10.3%. `C[C@@H](NC(=O)OC(C)(C)C)c1nnc(S(=O)(=O)Cc2ccccc2)o1` was tested, and the inhibition was 0.97%. In the case of `CCN1CC=C2C(C#N)=C(N)C(C#N)(C#N)[C@H](c3ccoc3)[C@H]2C1`, the inhibition is reported as 56.6% (active). Work on `O=S(=O)(c1cccc(C(F)(F)F)c1)N1CCN(c2cnccn2)CC1` yielded an inhibition of -12.8%. In the case of `Cc1ccc(S(=O)(=O)C(C#N)c2nc3ccccc3nc2N2CCCC2)cc1C` (configuration not stated), the inhibition is reported as 69.2% (active). For `COc1ccc(Cc2n[nH]c(=S)n2NC(=O)Nc2ccc(C)cc2)cc1`, the inhibition was -9.72%. `COC(=O)Cn1nc(-c2ccccc2)c2cc(Cl)ccc21` was tested, and the inhibition was -7.25%. `COc1ccc(-c2nc(CS(=O)CC(=O)NCc3ccccn3)c(C)o2)cc1` (configuration not stated) was tested, and the inhibition was 117% (active). In the case of `CCOC(=O)C1=C(N)N(c2ccc(C)cc2)C2=C(C(=O)CCC2)C1c1cccs1` (configuration not stated), the inhibition is reported as -16.1%. With `CCN(CC)S(=O)(=O)c1ccc(Cl)c(C(=O)NC(C)C(c2cccs2)N2CCCC2)c1` (configuration not stated) the inhibition was -7.74%. Molecule `Cc1c(C(=O)N2CCCc3ccccc32)sc2nc(-c3ccccc3)cn12` has an inhibition of -4.31%. `CCO[C@H]1OC(C(=O)N2CCCCCCC2)=C[C@@H](c2ccc(C(F)(F)F)cc2)[C@@H]1CCCO` was tested, and the inhibition was 116% (active). Molecule `COc1ccc(-c2nc(CS(=O)CC(=O)NCc3cccnc3)c(C)o2)cc1OC` (configuration not stated) has an inhibition of -12.1%. `O=C(O)COc1ccc(-c2nccc(-c3cccs3)n2)cc1` was tested, and the inhibition was 50.4% (active). In the case of `COc1ccc(-c2ccc(CNCCCN3CCOCC3)o2)cc1Cl`, the inhibition is reported as -7.89%. `CC(C)(C)NC(=O)CSC(=Nc1ccccc1F)NC#N` was tested, and the inhibition was 4.3%. `COCCn1c(Cc2cccn2C)nnc1SCC(=O)Nc1nccs1` gave an inhibition of 0.89%. With `Cc1cc(SCC(=O)NCCN2C(=O)CSC2=O)nc2ccccc12` the inhibition was -6.4%. With `c1ccc(-c2oc3ncnc(N4CCOCC4)c3c2-c2ccccc2)cc1` the inhibition was 0.89%. Work on `COc1ccc(-c2nc(CS(=O)CC(=O)N3CCc4ccccc4C3)c(C)o2)cc1` (configuration not stated) yielded an inhibition of -1.18%. Work on `Cc1ccc(-c2cnc(NC(=O)CCC(=O)N(C)Cc3ccccc3)n2C)cc1` yielded an inhibition of 4.29%. `CCN(CC(=O)Nc1ccc(S(=O)(=O)N2CCCC2)cc1)CC(=O)Nc1cccc(OC)c1` gave an inhibition of -7.32%. In the case of `COc1ccccc1NC(=O)CCSc1nnc(-c2ccc(O)cc2)o1`, the inhibition is reported as 16.2%. `CCOc1ccc(N2CC(C(=O)N/N=C/c3sccc3C)CC2=O)cc1` (configuration not stated) gave an inhibition of -24%. With `Cc1cc2nc3c(=O)n(Cc4ccccc4)c(=O)[nH]c3nc2cc1N` the inhibition was 135% (active). In the case of `C=CCn1c(CSc2nc3ccccc3s2)nnc1SCC(=O)NCc1ccco1`, the inhibition is reported as 50.6% (active). `O=C(COC(=O)CNS(=O)(=O)c1ccccc1)NC12CC3CC(CC(C3)C1)C2` gave an inhibition of -4.36%. `Cc1cs/c(=N\N=C\c2ccc(O)cc2)n1Cc1ccco1` was tested, and the inhibition was 8.07%. With `Cc1nn(C)cc1N1C(=O)c2cccc3c(N)ccc(c23)C1=O` the inhibition was 149% (active). For `Cc1cc(C(=O)N/N=C/c2ccc(N3CCOCC3)cc2)c(C)o1`, the inhibition was -16.3%. `CSc1ccccc1NC(=O)CN(C)CC(=O)Nc1cccc(Br)c1` was tested, and the inhibition was -0.02%. In the case of `COC(=O)C[n+]1cccc2ccccc21`, the inhibition is reported as 128% (active). `FC(F)(F)c1ccc(-n2cn[nH]c2=S)cc1` was tested, and the inhibition was -0.1%. Work on `O=c1[nH]c2c(c(=O)n1Cc1ccccc1)CCC2` yielded an inhibition of -9.97%. For `CCCCN1C(=O)CC(N2CCOCC2)C1=O` (configuration not stated), the inhibition was -40.1%. With `O=C(C1=C(O)C(=O)N(c2ncccn2)C1c1cccs1)c1ccco1` (configuration not stated) the inhibition was 65.7% (active). For `O=C(O)CS/C(=C\c1ccc(F)cc1)c1nc2ccccc2s1`, the inhibition was -2.63%. In the case of `Cc1cccc(N=Nc2c(C)[nH]n(-c3ccccc3)c2=O)c1`, the inhibition is reported as 4.36%. In the case of `CCOc1ccc2nc(N3CCCN(C(=O)Nc4ccccc4C)CC3)c(C#N)cc2c1`, the inhibition is reported as 53.8% (active). `Clc1cccc(CN2COc3c(cc(Cl)c4cccnc34)C2)c1` showed an inhibition of 1.66%. In the case of `Cc1ccccc1N1C(=O)C(Oc2ccc(Cl)cc2)C1CNCC1CCCO1` (configuration not stated), the inhibition is reported as -2.06%. `CCCCCCCCc1c(O)nc(-n2[nH]c(C)c(CCO)c2=O)[nH]c1=O` showed an inhibition of -21.7%. Molecule `O=C(Nc1ccc2sc3ccccc3c(=O)c2c1)c1ccccc1Cl` has an inhibition of -5.22%. `O=C(Nc1ccc(N2CCN(C(=O)c3ccccc3)CC2)c(Cl)c1)c1ncn[nH]1` gave an inhibition of -5.31%. With `CC1CN(S(=O)(=O)c2ccc(C(=O)Nc3sccc3C(N)=O)cc2)CC(C)O1` (configuration not stated) the inhibition was 6.08%. `CC[N+]1(CC)CC2=Cc3ccccc3CC2C1` (configuration not stated) showed an inhibition of -0.55%. `CCNC(=O)CC1C(=O)N(c2ccc(OC)cc2)C(=S)N1CCc1ccncc1` (configuration not stated) was tested, and the inhibition was -17.4%. `O=C(Nc1nnc(Cc2ccc(Cl)cc2)s1)c1ccncc1` showed an inhibition of 0.5%. In the case of `Cc1c(-c2cccc(Cl)c2)nc2ccccc2c1C(=O)OCC(=O)N(C)C1CCS(=O)(=O)C1` (configuration not stated), the inhibition is reported as 27.8%. Work on `Cn1cc(CN2CCCC(CO)C2)c(-c2ccc(Oc3ccccc3)cc2)n1` (configuration not stated) yielded an inhibition of -12.6%. `C(=N\N1CCN(c2ccccn2)CC1)/C1=C(N2CCOCC2)C(=C/c2ccccc2)/CC1` showed an inhibition of 22.4%. `CCN(CC)c1ccc2c(Nc3ccccc3)c(C=O)c(=O)oc2c1` showed an inhibition of -27.9%. With `COc1ccccc1NC(=O)C[n+]1ccccc1` the inhibition was -3.15%. For `O=C(Nc1nnc(Cc2ccc(Cl)cc2)s1)c1cccnc1`, the inhibition was -5.07%. Molecule `Cc1ccc(-c2nnc(SCC(=O)N/N=C/c3cccs3)n2-c2ccc(C)cc2)cc1` has an inhibition of -4.61%. Work on `CCOC(=O)c1sc(NC(=O)CSc2nc(C)cc(C(F)(F)F)n2)c(C#N)c1C` yielded an inhibition of -17.3%. `COc1cc(/C=C(\C#N)c2nc3c(s2)CC(C)CC3)ccc1O` (configuration not stated) was tested, and the inhibition was -29.5%. In the case of `CC(=O)Nc1ccc(NS(=O)(=O)c2cc(C)sc2C)cc1`, the inhibition is reported as 15.2%. With `CN(C)c1ccc(NC(=S)N(CCc2ccccc2)C2CC(=O)N(c3c(Cl)cccc3Cl)C2=O)cc1` (configuration not stated) the inhibition was -7.96%. With `CC(C)Oc1ccc(Oc2ccc(C(F)(F)F)cn2)cc1` the inhibition was 6.36%. With `COc1ccc(C2CC(c3ccc(C)cc3)Nc3nc(N)nn32)cc1` (configuration not stated) the inhibition was -6.12%. With `COc1cc(N2CCCC2)c(OC)cc1/C=C(/C#N)c1cccc(Br)c1` the inhibition was 112% (active). With `COC(=O)Cc1nc2ccccc2[nH]1` the inhibition was -12.7%. Work on `O=c1cc(CO)oc(C(Nc2cccc([N+](=O)[O-])c2)c2ccccn2)c1O` (configuration not stated) yielded an inhibition of -4.92%. `CC(C)(C)c1ccc(/C=C/C(=O)Nc2ncccn2)cc1` showed an inhibition of -8.99%. `FC(F)(F)Oc1ccc(-c2cn3cccnc3n2)cc1` showed an inhibition of -6.62%. With `CN1CCN(CCNC(=O)Nc2ccc([N+](=O)[O-])cc2)CC1` the inhibition was -6.33%. `CCOC(=O)/C(C#N)=C/c1ccc(N2CCN(Cc3ccccc3)CC2)cc1` was tested, and the inhibition was 128% (active). `COc1ccc(/C=N/NC(=O)CNC(=O)c2ccc(S(=O)(=O)N3CCCC3)cc2)c(OC)c1` was tested, and the inhibition was -7.62%. With `C=CCn1c(SCC(=O)Nc2nc3ccccc3s2)nnc1-c1ccccc1O` the inhibition was -0.36%. With `Cc1cccc(NC(=O)c2sc3nc4c(c(-c5ccco5)c3c2N)CCC4)c1` the inhibition was -22.7%. For `COc1ccc(N2CCN(C(=O)/C(C#N)=C/c3ccccc3)CC2)cc1`, the inhibition was -19%. In the case of `Cc1cccc(OCCNC(=S)NC(=O)c2cccnc2)c1`, the inhibition is reported as -11%. `CCOCCCN(C(=O)Cn1nnc(-c2ccc(OC)c(OC)c2)n1)C(CC)C(=O)NC1CCCC1` (configuration not stated) was tested, and the inhibition was 2.09%. With `CCOC(=O)Nc1ccccc1N1C(=O)c2ccccc2C1=O` the inhibition was -16.9%. `Cc1cnc(C(=O)OCC(=O)NCCCc2ccccc2)cn1` gave an inhibition of -8.79%. Work on `COc1ccccc1OCC(=O)OCn1c(SC)nnc(C)c1=O` yielded an inhibition of -6.57%. Molecule `O=C(COc1ccc(-c2ccccc2)cc1)NN=C1CCCC1` has an inhibition of -13.3%. `CNc1nc2c(C)cccn2c(=O)c1C=Nc1ccc(OC)cc1` was tested, and the inhibition was -10.2%. In the case of `O=C(Cc1cccs1)Nc1nnc(C2CC2)s1`, the inhibition is reported as -0.17%. With `CCc1nnc(NC(=O)Cc2cccs2)s1` the inhibition was 15.8%. For `N#C/C(=C\C1=C(N2CCOCC2)C(=C\c2ccccc2)/CC1)C(=O)Nc1ccccc1F`, the inhibition was 154% (active). `CC1=C(C(=O)OCc2ccccc2)C(c2ccco2)n2ncnc2N1` (configuration not stated) gave an inhibition of 4.92%.
